Bioassay records: PubChem, National Center for Advancing Translational Sciences (NCATS)
TGFb SMAD3 inh: inhibitors of TGF-b signaling; HepG2 CAGA-GFP TGF-b/SMAD3 reporter, GFP fluorescence, 18 h; TGF-beta stimulated, 500 pg/mL final; Potency, µM (top dose mostly 46.1 µM), without a hit: at the top dose activity, negative = inhibition, usual class: inhibitors; 1.2% of 410,000 active; AID 588855; note: potency is the fitted concentration of half-maximal effect; % is set by controls: 0 for no effect and ±100 for the full control effect; nearly all actives have a fitted effect of over 65% in size
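Read-out: total well GFP (ex488/em500-530) summed from mean per-cell fluorescence. Cells: HEPG2 CAGA-GFP, 1% FBS DMEM, 18 h at 37 degrees C with 500 pg/mL final TGF-beta. Unstimulated wells served as the full-inhibition control; stimulated DMSO wells = 0%.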
IL-1B inflam inh: blocks inflammasome-driven IL-1 beta release. THP-1 LPS/ATP IL-1B secretion, AlphaLISA, 16 h; hits give low values. activity change, % at 57.5 µM. 4.7% of 360,000 active; in the data active = activity change below about -50%; inconclusive = mostly about -30% to -49%; note: % is set by controls: 0 for no effect and ±100 for the full control effect
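Secreted IL-1B measured by AlphaLISA bead assay after 16 h compound exposure of THP-1 cells; compounds (final up to 57.5 uM) added 1 h before LPS (250 ng/mL) and ATP (1.25 mM) stimulation; lower signal means less secretion.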
HepG2 viability: kills HepG2 cells in TGF-b inhibitor counter-screen; HepG2 CAGA-GFP viability, ATP luminescence, 18 h; Potency, µM (doses to about 46.1 µM), for the others: at the highest dose activity change, negative = cytotoxicity, actives largely listed as cytotoxic; 0.76% of 410,000 active; AID 588856; note: potency is the fitted concentration of half-maximal effect
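CellTiter-Glo luminescence gave cytotoxicity after 18 hours at 37 degrees C. The cells were HepG2 CAGA-GFP in 1% FBS DMEM, stimulated with 500 pg/mL TGF-beta after compound addition. %Activity was normalised to no-cell wells (complete cell-killing) and DMSO (no toxicity), and curves were fitted and classified.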
TDP1 cell CPT: DT40-hTDP1 cell growth loss with CPT; Potency, µM (doses to about 46.2 µM), inactives show at the top dose activity change, negative = growth inhibition, actives largely listed as inhibitors; 12% of 420,000 active; chicken DT40 Tdp1-/-;hTDP1 cells + 20 nM CPT, ATP luminescence, 48 h; note: potency is the fitted concentration of half-maximal effect; % is set by controls: 0 for no effect and ±100 for the full control effect; nearly all actives have a fitted effect of over 55% in size
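Chicken DT40 Tdp1-/- cells stably complemented with human TDP1 were seeded at 400 cells/well in medium containing 20 nM camptothecin, exposed to pin-transferred compounds, and grown at 37 °C for at least 48 hr. Viability was read as ATP luminescence.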
TDP1 cell noCPT: qHTS for Inhibitors of human tyrosyl-DNA phosphodiesterase 1 (TDP1): qHTS in cells in absence of CPT; DT40 Tdp1-/- hTDP1 cells, no CPT, ATP luminescence, 48 h; 15% of 420,000 active; Potency, µM (doses to about 46.2 µM), for the others: top-dose activity change, negative = growth inhibition, most hits filed as inhibitors; note: potency is the fitted concentration of half-maximal effect; % is set by controls: 0 for no effect and ±100 for the full control effect; nearly all actives have a fitted effect of over 55% in size
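Cells were dispensed at 400 per well, compounds added by pin tool, plates incubated ≥48 hr at 37 °C, then CellTiter-Glo added for 30 min at room temperature before luminescence reading. Line: DT40 Tdp1-/- complemented with hTDP1; camptothecin omitted.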
TDP1 inh: TDP1 (human) enzyme inhibition | Potency, µM (top dose mostly 130 µM), without a hit: at the top dose activity change, negative = inhibition, actives largely listed as inhibitors | 0.28% of 350,000 active | recombinant TDP1, AlphaScreen DNA substrate cleavage | Q9NUW8 | AID 485290; note: potency is the fitted concentration of half-maximal effect; % is set by controls: 0 for no effect and ±100 for the full control effect; nearly all actives have a fitted effect of over 40% in size
Target sequence (Q9NUW8 whole entry, looked up): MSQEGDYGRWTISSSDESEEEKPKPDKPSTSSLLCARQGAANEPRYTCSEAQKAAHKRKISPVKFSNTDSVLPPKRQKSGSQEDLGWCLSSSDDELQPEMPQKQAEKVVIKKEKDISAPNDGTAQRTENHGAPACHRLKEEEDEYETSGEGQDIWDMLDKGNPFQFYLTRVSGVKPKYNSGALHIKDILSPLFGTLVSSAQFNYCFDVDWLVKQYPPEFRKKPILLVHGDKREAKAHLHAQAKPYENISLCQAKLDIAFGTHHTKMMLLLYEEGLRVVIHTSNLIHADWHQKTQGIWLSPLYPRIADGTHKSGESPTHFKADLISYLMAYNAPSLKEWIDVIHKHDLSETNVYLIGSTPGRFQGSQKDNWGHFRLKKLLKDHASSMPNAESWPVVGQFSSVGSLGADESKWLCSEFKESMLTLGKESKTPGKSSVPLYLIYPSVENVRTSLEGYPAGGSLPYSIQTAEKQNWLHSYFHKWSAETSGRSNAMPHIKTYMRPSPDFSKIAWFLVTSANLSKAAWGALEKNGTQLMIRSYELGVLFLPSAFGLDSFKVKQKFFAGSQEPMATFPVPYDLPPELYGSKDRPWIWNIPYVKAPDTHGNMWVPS
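Recombinant human Tdp1 (E. coli-expressed, 1 nM final) preincubated with compounds 15 min at room temperature, then 5'-biotin/3'-phosphotyrosine-FITC DNA substrate (15 nM final) added for 5 min. AlphaScreen beads (10 ug/ml final) added 10 min; cleavage lowers signal.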
* hit, by the source's call; i = inactive; ? = inconclusive; . = no result given; ! = a repeat was not active; [ ] = another dose, or the depositor's remark. Rows were chosen to be rich in hits. Some 19% of all compounds tested hit in one or more screens of this group. Unless noted, calls come from the whole dose curve; as a rule, active = well fitted curve in the direction sought with a large enough effect; inconclusive = small, poorly fitted or top-dose-only effect, or another doubt; inactive = no such curve, though single readings can be large; an effect the other way counts as inactive or inconclusive.

SMILES | TGFb SMAD3 inh | IL-1B inflam inh | HepG2 viability | TDP1 cell CPT | TDP1 cell noCPT | TDP1 inh
COc1cccc(C(=O)NC2CC(C)(C)Cc3c2cnn3-c2cccc(F)c2)c1OC (stereo unspecified) | -26% | i | 0% | 23µM* | 18µM* | 2%[56.1 µM]
Cn1c(=O)cc(SCC(=O)Nc2cccnc2)c2ccccc21 | 11% | 38 | -3% | ? | ? | -4%
COc1ccc(CCNC(=O)CSc2nnc(NC(C)=O)s2)cc1OC | 6% | 14 | -2% | -4% | -6% | 1%
Nc1cc(-c2ccc(Br)cc2)nn1Cc1ccccc1 | -9% | -69* | -18% | ? | -18% | 7%
CCc1ccc(-c2nc(SCC(=O)NC3CC3)n[nH]2)cc1 | 1% | 49 | -7% | 14% | -10% | .
Cc1[nH]nc2c1C(c1cn[nH]c1-c1ccc(F)cc1)C(C#N)=C(N)O2 (stereo unspecified) | 2% | -80* | -12% | ? | ? | 4%
Cc1ccc(CNCc2c(C(=O)O)n(Cc3ccc(C)cc3)c3cc(C)ccc23)cc1 | 28µM* | . | -108% | 23µM* | ? | 8%
NC(=O)c1ccc(SCC(=O)OCC(=O)NC2CCCCCCC2)c([N+](=O)[O-])c1 | 12% | -1 | -45% | -28% | 0% | 1%
COc1ccccc1CCNC(=O)c1cccc(NC(=O)CC2SC(N3CCCCC3)=NC2=O)c1 (stereo unspecified) | -24% | -12 | -13% | ? | ? | .
CCN(CCN(C)Cl)/[N+]([O-])=N/Oc1ccc([N+](=O)[O-])cc1[N+](=O)[O-] | ? | . | -102% | . | . | .
NCCC[C@@H](CC(=O)N[C@@H]1CCCC[C@H]1C(=O)N[C@H](CC(=O)N[C@@H](CCC(=O)O)CC(=O)O)Cc1c[nH]c2ccccc12)NC(=O)C[C@H](CO)NC(=O)[C@@H]1CNCC[C@H]1N | . | . | . | . | . | 2%
O=c1c2ccccc2nc(-c2cccs2)n1-c1cccc2ccccc12 | -10% | -1 | -6% | ? | 21µM* | 8%
CC(Sc1nc2ccc(C(=O)c3ccccc3)cc2[nH]1)C(=O)O (stereo unspecified) | 5% | 4 | 4% | 5% | 0% | 5%
O=c1[nH]c(CN2CCN(c3ccccc3)CC2)nc2scc(-c3ccccc3)c12 | -5% | 0 | -5% | 13µM* | 5.2µM* | 6%
COc1ccccc1NC(=O)CSc1nc2c(oc3ccccc32)c(=O)n1-c1ccc(C)cc1 | -19% | . | 6% | 18µM* | 8.2µM* | 0%
CN1CCN(C2=Nc3ccccc3Sc3ccc(Cl)cc32)CC1 | . | . | . | ? | 11µM* | 9%
CC(=O)Nc1cc(C)nn1-c1nc(C)cc(C)n1 | -4% | 2 | 1% | -6% | -4% | 5%
O=C1OC(c2cccc([N+](=O)[O-])c2)C2(CCCC2)C(=O)C12CCCCC2 (stereo unspecified) | ? | -9 | -20% | 23µM* | ? | 3%
COc1ccc(NC(=O)C2CCC(CNS(=O)(=O)c3csc(C(N)=O)c3)CC2)cc1 (stereo unspecified) | -4% | . | -6% | ? | -15% | -3%
COCCNC(=O)c1cccc2c(-c3cccc(C(N)=O)c3)coc12 | 1% | 54 | -15% | ? | ? | .
COCCCNC(=O)c1cccc2c(-c3cccc(C(N)=O)c3)coc12 | 4% | 20 | -4% | ? | 13µM* | .
Cc1cccc2nc(C(=O)Nc3cccc(C(=O)NC4CC4)c3)cn12 | 24% | -18 | -4% | 13µM* | ? | 2%
COc1cccc(-c2cc(C(=O)Nc3cccnc3)no2)c1 | 41% | 28 | 9% | 21µM* | 13µM* | 5%
CCOC(=O)c1c(-c2ccc(C)o2)csc1NC(=O)CN1CCCCC1 | ? | ? | 8% | ? | 21µM* | 6%
Cc1ccc(C)c(N2CCN(C(=O)c3ccc(CS(=O)Cc4ccc(Cl)cc4)o3)CC2)c1 (stereo unspecified) | ? | -8 | -13% | ? | ? | 6%
SMILES | TGFb SMAD3 inh | IL-1B inflam inh | HepG2 viability | TDP1 cell CPT | TDP1 cell noCPT | TDP1 inh
CC(C)NCC(O)COc1cccc2ccccc12 (stereo unspecified) | -4% | 8 | 3% | 16µM*! | 16µM*! | 7%[56.1 µM]
COC(=O)/C(=C\Nc1ccc(Cl)cc1Cl)NC(=O)c1ccc(OC)cc1 | -16% | -7 | -9% | 3.7µM* | 4.1µM* | 6%
O=C(NCC(c1ccco1)N1CCCC1)c1ccccc1Sc1ccc(C(F)(F)F)cc1[N+](=O)[O-] (stereo unspecified) | -24% | -75* | 1% | ? | ? | 5%
CCn1c(=O)cc(SCC(=O)NCc2ccc(Cl)cc2)c2ccccc21 | -1% | . | 3% | 10µM* | 21µM* | -2%
O=C(Cc1cc(=O)oc2cc(O)ccc12)NC(Cc1ccc(Cl)cc1)C(=O)O (stereo unspecified) | 14% | -9 | 0% | -42% | ? | .
COc1cc(N)ccc1Nc1c2ccccc2nc2ccccc12 | ? | -24 | -74% | 0.82µM* | 1.5µM* | .
Cc1cccc(OCCSc2nc3ccccc3n2CC(=O)N2CCOCC2)c1C | 2% | . | -21% | -22% | ? | 6%
CCc1ccccc1NC(=O)c1ccc2c(O)c(S(=O)(=O)c3ccccc3)c(=O)[nH]c2c1 | -1% | . | 3% | -19% | -2% | 3%
CCOCCCNC(=O)c1ccc2c(c1)NC(=O)C(CS(=O)(=O)Cc1ccc(F)cc1Cl)N2 (stereo unspecified) | -3% | . | -14% | -1% | -6% | 5%
FC(F)(F)c1cc(-c2ccccc2)nc2cc(-c3ccccc3)nn12 | 8% | . | 4% | -20% | -23% | -2%
COc1cccc(C2C(C(=O)OC(C)C)=C(C)N=c3s/c(=C\c4ccc(C(=O)O)cc4)c(=O)n32)c1 (stereo unspecified) | 1% | -7 | -1% | -20% | 18µM* | -6%
Cc1ccc(-c2noc(CSc3nnc(CCc4ccccc4)n3-c3ccccc3)n2)cc1 | ? | -12 | -1% | 16µM* | 16µM* | 4%
O=C(Nc1ccc2c(c1)OCO2)c1cnc(Cl)c(Cl)c1 | -8% | -11 | -23% | ? | ? | .
